gsp antag: gsp mutant antagonism. Potency, µM (top dose mostly 76.9 µM), for inactives: at the highest dose activity change, negative = inhibition, actives largely listed as inhibitors. gsp-mutant cells, cAMP HTRF, 30 min. hit rate 0.4% among 340,000; calls by dose curve; cell line not stated here;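 also: intracellular cAMP measured with PDE inhibitor Ro 20-1724 present during compound exposure; potency is read from the fitted curve at half-maximal effect; % is scaled to controls: 0 for no effect and ±100 for the full control effect; nearly all actives have a fitted effect of over 65% in size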
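G418-selected cells were plated in DMEM/10% FBS for 16-24 h at 37C, then treated with compounds plus the PDE inhibitor […] (300 uM solution added) for 30 min at 37C. Intracellular cAMP was measured by HTRF after 30 min lysis at room temperature.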
gsp agonist: agonists of gsp mutant (McCune-Albright syndrome); gsp mutant cells, cAMP HTRF, 30 min; Potency, µM (top dose mostly 76.9 µM), without a hit: at the highest dose activation (cAMP increase), most hits filed as activators; hit rate 0.13% among 340,000; active = well fitted activation curve with a large enough effect; inconclusive = small, poorly fitted or top-dose-only effect, or another doubt; inactive = no such curve, though single readings can be large or run the other way; cell line not stated here;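 also: phosphodiesterase inhibitor Ro 20-1724 added with compounds to block cAMP breakdown; potency is read from the fitted curve at half-maximal effect; nearly all actives have a fitted effect of over 60% in size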
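Cells stably selected in G418 were plated at 2000/well, grown 16-24 hr, then given compounds in DMSO with the PDE inhibitor […] (300 uM solution added) for 30 min at 37C; cAMP was read by HTRF.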
BRCA1 expr up: activators of BRCA1 expression; Potency, µM (series often up to 46.1 µM), inactives show at the highest dose activation, hits mostly activators; hit rate 1.1% among 380,000; AID 624202; MCF7-BRCA1-FFLuc reporter, luminescence, 48 h; response scale: scaled: vehicle 0%, 10 µM genistein 100%; also: potency is read from the fitted curve at half-maximal effect; nearly all actives have a fitted effect of over 80% in size
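Quantitative HTS in MCF7 cells stably reporting BRCA1 expression via firefly luciferase. Compound treatment lasts 48 h at 37 °C in phenol-red free MEM. Activation is expressed relative to genistein at 10 microM and DMSO.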
IL-2 act: activates IL-2 in a cell-based reporter assay. IL-2 activation reporter assay, cell-based qHTS; stimulated with anti-CD3/CD4/CD28 beads; in transgenic mouse T cells. activation, % (series mostly up to about 46 µM). hit rate 0.065% among 360,000. AID 652025; in the data active = activation above about 50%; inconclusive = mostly about 30% to 49%; also: 0% is about no effect
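Screening format: compound pinned onto unstimulated transgenic mouse T cells, 60 min incubation, then anti-CD3/anti-CD4/anti-CD28 bead stimulation for 18 hours at 37 degrees C, followed by EGFP and DsRed detection.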
mIDH1 inhibitor: inhibitors of human mutant IDH1 R132H. IDH1-R132H enzyme, NADPH consumption, diaphorase/resazurin fluorescence. Potency, µM (titrated, usually from 76.6 µM), for inactives: top-dose activity change, negative = inhibition, hits mostly inhibitors. hit rate 0.093% among 390,000. AID 602179; also: potency is read from the fitted curve at half-maximal effect; % is scaled to controls: 0 for no effect and ±100 for the full control effect; nearly all actives have a fitted effect of over 65% in size
Target sequence (O75874 whole entry R132H, stated change not applied): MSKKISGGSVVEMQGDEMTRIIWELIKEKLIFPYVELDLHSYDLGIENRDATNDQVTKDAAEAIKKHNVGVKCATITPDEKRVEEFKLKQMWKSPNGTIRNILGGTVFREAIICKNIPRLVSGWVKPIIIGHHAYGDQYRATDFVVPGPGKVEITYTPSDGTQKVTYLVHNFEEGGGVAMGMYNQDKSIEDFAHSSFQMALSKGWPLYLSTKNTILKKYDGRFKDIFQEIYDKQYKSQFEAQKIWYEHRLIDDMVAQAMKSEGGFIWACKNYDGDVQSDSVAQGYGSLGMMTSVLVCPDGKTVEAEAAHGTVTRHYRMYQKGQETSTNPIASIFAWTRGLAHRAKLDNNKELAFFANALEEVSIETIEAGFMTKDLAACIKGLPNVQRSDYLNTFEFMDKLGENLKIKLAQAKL
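IDH1-R132H (0.5 ug/mL dispensed) in pH 7.5 Tris buffer was preincubated 30 min with compound, then given a substrate mix of 0.016 mM NADPH and 2 mM alpha-KG for 80 min at room temperature; remaining NADPH was read by diaphorase/resazurin fluorescence.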
Resorufin autofl: counter-screen for mutant IDH1 inhibitors: fluorescence interference; shares compounds with mIDH1 inhibitor; Resorufin detection reagent fluorescence interference, cell-free; inhibition of signal, % at 51.2 µM; 750 tested, under 10 active; AID 623980;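 also: 0% = wells with normal resorufin and full inhibition = wells lacking resorufin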
IDH1 WT: wild-type IDH1 (human) inhibition counterscreen. AID 623995. Potency, µM (highest dose often 115 µM), without a hit: at the top dose activity change, negative = inhibition, actives largely listed as inhibitors. shares compounds with mIDH1 inhibitor. hit rate 9% among 750. WT IDH1 enzyme, NADPH diaphorase/resazurin fluorescence;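 also: potency is read from the fitted curve at half-maximal effect; 0% = full WT IDH1 enzyme control and full inhibition = no enzyme wells; nearly all actives have a fitted effect of over 55% in size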
Target sequence (O75874 whole entry, looked up): as the sequence (O75874 whole entry R132H, stated change not applied) above, with H132R counted along it
mIDH1 confirm: inhibits human mutant IDH1 enzyme in cherrypick confirmation. shares compounds with mIDH1 inhibitor. IDH1 R132H enzyme, NADPH diaphorase/resazurin fluorescence. Potency, µM (titrated, usually from 76.6 µM), for the others: at the highest dose activity change, negative = inhibition, hits mostly inhibitors. hit rate 83% among 750. AID 624002; also: potency is read from the fitted curve at half-maximal effect; nearly all actives have a fitted effect of over 50% in size
The depositor's hits bear a star; [ ] = remark or other dose. Sampled rows, rich in hits. Any-hit rate of the full collection: about 1.5%. Unless noted, calls follow the shape of the dose curve; as a rule, active = well fitted curve in the direction sought with a large enough effect; inconclusive = small, poorly fitted or top-dose-only effect, or another doubt; inactive = no such curve, though single readings can be large; an effect the other way counts as inactive or inconclusive.

For Cc1ccccc1C(C(=O)NCc1ccco1)N(CC1CCCO1)C(=O)Cn1nnc2ccccc21 (configuration not stated) the results were gsp antag -3%, gsp agonist -1%, BRCA1 expr up -19%, IL-2 act 1, mIDH1 inhibitor inconclusive, Resorufin autofl -1, IDH1 WT 1% and mIDH1 confirm 40µM*.
`CC(C)(C)c1c(Cl)c(O)c(-c2ccccc2)c(=O)n1-c1ccccc1` gave gsp antag -3%, gsp agonist 25%, BRCA1 expr up -13%, IL-2 act 0, mIDH1 inhibitor 46µM*, Resorufin autofl -3, IDH1 WT inconclusive and mIDH1 confirm inconclusive.
For O=C(Nc1nc(-c2cccnc2)cs1)c1cccc([N+](=O)[O-])c1 the results were gsp antag 3%, gsp agonist 10%[15.4 µM], BRCA1 expr up 59%, IL-2 act 0 and mIDH1 inhibitor 15%.
Screening Cc1cc(NC(=O)CCC(=O)N(c2ccccc2F)C(C(=O)NC2CCCC2)c2ccccc2)no1 (configuration not stated) returned gsp antag -3%, gsp agonist -16%, BRCA1 expr up -14%, IL-2 act 1, mIDH1 inhibitor inconclusive, Resorufin autofl -5, IDH1 WT 3% and mIDH1 confirm 25µM*.
Screening COc1cc(N(C(=O)Cc2cccs2)C(C(=O)NC2CCCCC2)c2ccc(C)cc2)ccc1-n1cnnn1 (configuration not stated) returned gsp antag 6%, gsp agonist 0%, BRCA1 expr up -23%, IL-2 act 0, mIDH1 inhibitor 23µM*, Resorufin autofl -6, IDH1 WT 0% and mIDH1 confirm 7.1µM*.
Screening Cc1ccc(N(C(=O)c2snc(C(N)=O)c2N)C(C(=O)NC2CCCC2)c2ccco2)cc1 (configuration not stated) returned gsp antag -11%, gsp agonist 1%, BRCA1 expr up -20%, IL-2 act 0, mIDH1 inhibitor inconclusive, Resorufin autofl 7, IDH1 WT -1% and mIDH1 confirm 28µM*.
CC(C)OC(=O)CSc1nc(N2CCOCC2)c2c(c1C#N)CC(C)(C)OC2 was read as gsp antag -10%, gsp agonist 3%, BRCA1 expr up -35%, IL-2 act 0, mIDH1 inhibitor inconclusive, Resorufin autofl -7, IDH1 WT 5% and mIDH1 confirm 35µM*.
Screening O=C(Nc1cccc(Cl)c1)c1ccccc1 returned gsp antag 3%, gsp agonist 6%, BRCA1 expr up inconclusive, IL-2 act 0 and mIDH1 inhibitor 10%.
COC(=O)c1ccc(NC(=O)Nc2cccc(F)c2)cc1 was read as gsp antag 2%, gsp agonist -5%, BRCA1 expr up 98%, IL-2 act -2 and mIDH1 inhibitor 0%.
Cc1cc[n+](CC(=O)c2ccc(F)cc2)cc1 was read as BRCA1 expr up 11%.
Screening CCN(CC)c1cc(C)c(/C=C/c2ccnc3ccccc23)cc1C returned BRCA1 expr up -9%.
Screening CCN1C(=O)[C@H]2[C@@H](c3ccc(-c4ccc(OC)cc4)c(OC)c3)N3CCCC[C@@]3(C(=O)OC)[C@H]2C1=O returned gsp antag -11%, BRCA1 expr up -60%, IL-2 act 0, mIDH1 inhibitor inconclusive, Resorufin autofl 5, IDH1 WT -5% and mIDH1 confirm 13µM*.
Screening CCC[C@@H]1C[C@@]1(CCC)[C@@H](NP(=O)(c1ccccc1)c1ccccc1)c1ccc(C(=O)OC)cc1 returned gsp antag -18%, gsp agonist -45%, BRCA1 expr up -92%, IL-2 act -1, mIDH1 inhibitor inconclusive, Resorufin autofl -3, IDH1 WT -4% and mIDH1 confirm 22µM*.
For Cc1c(C#N)c(N)nc2c3c(sc12)NC(=O)CC3c1ccc(Cl)cc1 (configuration not stated) the results were gsp antag 8%, gsp agonist inconclusive, BRCA1 expr up -68%, IL-2 act 1, mIDH1 inhibitor 29µM*, Resorufin autofl 3, IDH1 WT 9% and mIDH1 confirm 16µM*.
Cc1ccc(C)c(Cn2nc(C)n3c(cc4cc(C)ccc43)c2=O)c1 was read as BRCA1 expr up 24% and mIDH1 inhibitor -11%.
Screening CCN(C(=O)CSc1nc2ccccc2n1Cc1ccccc1C#N)c1ccccc1 returned BRCA1 expr up 4% and mIDH1 inhibitor -2%.
For CC1CCc2c(sc3nc(C(C)(C)C)nc(N4CCN(C(=O)CCl)CC4)c23)C1 (configuration not stated) the results were gsp antag inconclusive, gsp agonist -24%, BRCA1 expr up -104%, IL-2 act -4, mIDH1 inhibitor 41µM*, Resorufin autofl -4, IDH1 WT 45µM* and mIDH1 confirm 3.2µM*.
Screening Cc1ccc(-c2ccc(/C=C3\C(=O)ON=C3c3ccccc3)o2)c([N+](=O)[O-])c1 returned gsp antag 6%, gsp agonist -27%, BRCA1 expr up -79%, IL-2 act -2, mIDH1 inhibitor 52µM*, Resorufin autofl 7, IDH1 WT 79µM* and mIDH1 confirm 35µM*.
For Cc1ccc(N(C(=O)Cc2cccs2)C(C(=O)NC2CCCCC2)c2ccccn2)cc1C (configuration not stated) the results were gsp antag -17%, gsp agonist 22%, BRCA1 expr up -61%, IL-2 act -1, mIDH1 inhibitor inconclusive, Resorufin autofl -1, IDH1 WT 2% and mIDH1 confirm 10µM*.
